In the library only some 12% were active in any assay of this set; here they are far more common.
D1 allo mod: allosterically modulates the human D1 dopamine receptor; P21728; HEK293 D1, CRE-luciferase, dopamine EC30 potentiation; actives deviate in either direction; B-score at 10 µM; actives 5.9% (n = 58,000);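 active = luminescence count or its row- and column-corrected plate score outside the 99.7% band of the plate's sample wells, on either side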
Cav3 T inh: blocks human Cav3.2 T-type calcium channel; O95180; Cav3.2-expressing cells, Fluo-4 calcium fluorescence FDSS; stronger effect = lower value; B-score at 10 µM; actives 4% (n = 100,000); AID 449739;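 active = single-dose well whose peak fluorescence ratio is a statistical outlier from its plate by either plate-standardised score or position-corrected B-score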
DAT uptake mod: human DAT dopamine uptake with cocaine, either direction; Q01959; LLC-PK1 hDAT cells, [14C]-dopamine uptake with cocaine IC80; actives deviate in either direction; B-score at 10 µM; actives 1.3% (n = 110,000);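 active = Z score or B-score, a plate-position-corrected score, falls beyond the plate's 99.7% confidence bounds, in either direction; inactive = both scores lie inside the 99.7% bounds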;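 also: scored against the spread of the other compound wells on the same plate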
PLAP act: activators of human placental alkaline phosphatase; P05187; purified PLAP enzyme, luminescent substrate read-out; stronger effect = higher value; activation fold at 20 µM; actives 1.2% (n = 96,000); AID 696; in the data active = activation fold above about 2
PostGolgi ctrl: growth of the yeast control strain, post-Golgi counter-screen | AID 738 | actives 5% (n = 98,000) | inhibition, % at 10 µM | efflux-deficient yeast background strain, growth absorbance A615, 16 h
PostGolgi yeast: growth inhibition of a yeast mutant, post-Golgi transport screen | actives 0.9% (n = 98,000) | post-Golgi transport phenotypic cell assay | inhibition, % at 10 µM;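 also: yeast cells grown in 1536-well plates; yeast grown about 18 h at 30C before absorbance read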
An asterisk follows results filed as active; · = no result shown. Rule as the data show it, unless noted: active = inhibition above about 30%; inactive = the rest.

SMILES	D1 allo mod	Cav3 T inh	DAT uptake mod	PLAP act	PostGolgi ctrl	PostGolgi yeast
C=CCn1c(CNc2ccc(C)cc2)nnc1SCC(=O)N/N=C/c1ccc(O)cc1	·	-0.398	-0.00183	1.2	3.3	1.0
O=C(NCCOc1ccccc1)c1ccc2c(c1)OCO2	-7.5*	0.627	0.252	0.9	3.8	5.0
Cc1cc(C(=O)CSc2nc3ccccc3[nH]2)c(C)n1C	-2.87*	1.3	1.26	1.8	6.8	11.2
c1ccc(-c2nnc(SCc3nc4ccccc4[nH]3)n2Cc2ccco2)cc1	·	0.541	2.55	1.4	3.6	-4.8
COc1ccccc1N(CC(=O)NCc1ccccc1)C(=O)CCC(=O)Nc1cc(C)ccn1	·	-0.189	2.5*	·	·	·
CSCCC(NC(N)=O)C(=O)NCC1CCCCC1 (stereo not drawn)	·	0.886	-0.837	0.9	8.6	20.7
N#Cc1c(N)nc(SCc2ccccn2)c(C#N)c1-c1cccs1	·	0.448	0.0717	1.3	54.1*	10.2
CSc1nsc(SC)c1C(=O)N1CCN(S(=O)(=O)c2ccc(C)cc2)C1C(C)C (stereo not drawn)	·	-5.12*	-1.06	·	·	·
COc1ccc(C(C)=O)cc1CSc1nnc(-c2ccccc2O)n1-c1ccccc1	·	-0.443	-0.6	1.4	19.4	3.8
O=C(CNS(=O)(=O)c1cccc2nsnc12)NCc1ccc(Cl)cc1	-0.618	·	1.43	1	-4.0	-2.6
Cc1cccc(N2CCN(CC(=O)Nc3ccccc3[N+](=O)[O-])CC2)c1C	·	-0.0577	0.191	0.9	31.6*	-0.6
Cc1cccc2nc(CSc3nnc4ccccn34)cn12	·	-0.212	-0.473	0.9	1.8	0.6
COC(=O)c1ccc(C(=O)OC)c(NC(=O)CSc2cccc[n+]2[O-])c1	·	0.161	0.0504	1	1.8	8.0
CCN1CCN(c2cc(C)c3cc(NC(=O)c4ccc(Br)o4)ccc3n2)CC1	-2.53*	-0.668	0.619	1.5	-0.1	-0.3
COc1cccc(NC(=O)[C@@H]2CCCN2C(=O)C2CCN(S(=O)(=O)c3ccc(C)cc3)CC2)c1	-0.517	-0.0434	1.02	2*	-2.5	1.6
COCCNc1cc(C)nc2c3c(C)cc(C)nc3nn12	0.95	0.22	-0.118	1.8	0.1	47.3*
CCN(CCNC(=O)C1CCN(c2nnc(-n3cccc3)s2)CC1)c1ccccc1	-1.24	·	0.849	1.6	12.9	3.7
Cc1cc2c(cc1C)CSC(c1ccccc1O)SC2	·	-0.0576	0.703	0.8	30.7*	0.7
Cc1c(NC(=O)c2cnn3c2NC(c2ccc(Br)cc2)CC3C(F)(F)F)c(=O)n(-c2ccccc2)n1C (stereo not drawn)	·	-7.77*	1.91	·	·	·
O=C(CCCc1nc(-c2ccc(Cl)cc2)no1)Nc1cccnc1	-1.34	0.736	-0.547	0.7	88.3*	53.6*
COc1ccc(N2CCN(C(c3ccccc3OC)c3nnnn3C3CCCC3)CC2)cc1 (stereo not drawn)	-0.516	-5.93*	-0.343	1.5	2.5	2.6
O=[N+]([O-])c1nn(-c2ccc3c(c2)OCCO3)n(O)c1=NC1CCCCC1	·	-1.65	0.284	0.7	16.3	1.4
CN=c1sc2ccccc2n1CC(O)COc1ccccc1 (stereo not drawn)	·	-0.914	-0.00654	1.3	-2.4	-0.3
O=C1Nc2ccc([N+](=O)[O-])cc2C1(O)N1CCCCCC1 (stereo not drawn)	·	1.75	0.561	0.8	20.3	15.0
COC(=O)c1ccccc1NC(=O)c1ccc(COc2ccccc2)o1	0.131	-0.624	0.0938	1.1	35.6*	-12.1
SMILES	D1 allo mod	Cav3 T inh	DAT uptake mod	PLAP act	PostGolgi ctrl	PostGolgi yeast
O=c1c2ccccc2nc2n1CCS2	-0.44	0.487	-0.975	0.8	6.0	3.9
Cc1noc(C)c1COc1cccc(C(=O)NCc2ccccc2Cl)c1	·	-1.63	0.307	0.8	29.5	1.4
Nc1c2c(nc3ccn(Cc4ccccc4)c(=O)c13)CCC2	-3.23*	-0.0841	0.851	0.7	44.5*	11.2
COCCCn1c(SCc2cccc(C(F)(F)F)c2)nc2cc(OC)c(OC)cc2c1=N	·	-0.555	1.09	1.3	41.8*	15.0
COc1ccc(N2CCN(C(=O)CSc3nnc(-c4cccnc4)n3-c3ccc(F)cc3)CC2)cc1	·	1.37	0.871	·	·	·
Cc1cc2c(cc1C)CSC(c1c(O)ccc3ccccc13)SC2	·	-0.631	1.15	1.2	100.0*	103.0*
N=C1C=CC=C2C1=NC1(CCCCC1)N2O	1.46	0.266	-0.0843	0.5	1.9	-1.1
Cc1cc2ccccc2c(=O)n1CC(=O)NCC(=O)N(C)Cc1ccccc1	·	-0.0197	-7.75*	1.1	-0.6	18.9
CC(Nc1ccccc1)c1cc(Cl)ccc1O (stereo not drawn)	·	-7.11*	-0.208	·	·	·
COc1ccc2nc(SCC(=O)NC(C)C)[nH]c2c1	-0.0549	0.285	-0.577	0.8	27.9	9.1
COc1ccc(-c2csc(N3CCOCC3)n2)cc1OC	12.9*	0.408	0.881	1.5	25.6	2.0
COc1ccc2c(c1)c1ncn(CCc3ccccc3)c(=O)c1n2C	·	-1.37	0.83	1.5	39.2*	-16.5
CCOC(=O)c1sc(N/N=C/c2cccc(C)c2)nc1C	·	0.0871	-0.703	1.2	38.5*	2.4
CCOC(=O)CNC(=O)c1ccccc1	·	-0.416	-1.05	0.9	-1.2	3.6
CCc1ccc(-c2csc3ncn(CC(=O)N4CCOCC4)c(=O)c23)cc1	·	-0.0916	0.945	1.4	-0.8	16.1
COc1ccccc1N1CCN(C(=O)Cn2nc(C(F)(F)F)c3c2CCC3)CC1	-0.28	0.485	1.85	1.5	3.5	3.6
CCCCC1=CC2=CC(=O)C(C)(OC(=O)c3ccco3)C(=O)C2=CO1 (stereo not drawn)	·	-0.15	0.169	·	·	·
COc1ccc(OC)c(C(c2nnnn2C2CCCC2)N2CCN(c3ccccc3F)CC2)c1 (stereo not drawn)	-1.42	-6.07*	0.0108	1.9	11.8	8.8
COc1ccc(CSc2nnc3n(C)c(=O)c4c5c(sc4n23)CCCC5)cc1	·	·	·	1.2	·	·
C=CCn1c(NC)cc(=O)n(C)c1=O	0.119	0.78	-9.14*	1.1	-1.3	-9.2
COC(=O)[C@@H](NC(=O)NCc1ccccc1Cl)C(C)C	-0.0503	1.27	-0.992	0.8	4.7	-3.9
Cc1ccccc1-n1c(SC/C(O)=C(\C#N)c2nc3ccccc3[nH]2)nnc1-c1ccncc1	0.762	2.05	1.46	1.8	-0.9	-1.6
CCc1nc(SCC(=O)NNC(=O)C(C)C)c2ccccc2n1	·	0.446	-1.18	2*	-6.4	7.4
CCOC(=O)CNC(c1ccccc1)c1cc(Br)ccc1NC(=O)OCC (stereo not drawn)	·	-5.91*	0.105	1.1	14.5	3.3
O=C1C(c2ccncc2)=C(O)c2ccccc21	-2.48*	·	-0.802	0.8	23.0	-23.2
O=C1NC2=C(C(=O)CCC2)C(c2ccc3ncccc3c2)N1 (stereo not drawn)	1.48	0.682	0.591	0.9	-3.5	4.9
COc1ccc(CCNC(=O)Cn2nnc(-c3ccccc3F)n2)cc1OC	·	1.11	-0.829	1.4	-1.9	10.6
